17 compounds from the supplement of paper PMC10037445 can be followed below.

± gives the standard deviation of the averaged measurements. The full ranking holds about 2,900 compounds; the median of “NF-kB SEAP reporter activity, fold change vs agonist alone” is about 0.99, and the highest 2% start at about 2.6. The sample as a whole holds a higher share of the highest values than the screen did.

Test [1] deals with RAW-Dual. Kind of test: NF-kB SEAP reporter activity, fold change vs agonist alone; cytotoxicity flag (confluency mask): not cytotoxic; higher = enhanced NF-kB activity. Put shortly:
(§1)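 Supernatant from RAW-Dual macrophages was read after 20 hours for IRF by QuantiLuc luminescence and for NF-κB by QuantiBlue absorbance at 620 nm. The cells (50,000 cells/well in DMEM, 384-well plates, 37 °C, 5% CO2) had received 50 nL of library stock by pin tool and, 1 h later, a PRR agonist. Reporter activity is expressed relative to agonist-alone wells as fold change, and wells were flagged cytotoxic if IncuCyte confluency was under 70% of agonist controls in both mask sets.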

Test [2] relates to RAW-Dual. Kind of test: NF-kB SEAP reporter activity, fold change vs agonist alone; higher = enhanced NF-kB activity. An outline of the steps:
as §1

The subject of test [3] is RAW-Dual. Kind of test: NF-kB SEAP reporter activity, fold change vs agonist alone; cytotoxicity flag (confluency mask): cytotoxic (confluency <70% of control); higher = enhanced NF-kB activity. An outline of the steps:
as §1

Where [4] appears, read: agonist: ODN 1826 (TLR9) 0.5 ug/mL.
Where [5] appears, read: agonist: Pam2CSK4 (TLR2/6) 0.1 ug/mL.
Setting [6] is: agonist: Pam3CSK4 (TLR2/1) 0.1 ug/mL.
Where [7] appears, read: library stock concentration (final ~1000-fold dilution): 10 mM, cytotoxicity flag (confluency mask): not cytotoxic, agonist: Imiquimod (TLR7) […].
The mark [8] stands for this setting: library stock concentration (final ~1000-fold dilution): 10 mM, cytotoxicity flag (confluency mask): not cytotoxic, agonist: MPLA (TLR4) […].
The mark [9] stands for this setting: library stock concentration (final ~1000-fold dilution): 10 mM, cytotoxicity flag (confluency mask): cytotoxic (confluency <70% of control), agonist: Imiquimod (TLR7) […].
[10] abbreviates: library stock concentration (final ~1000-fold dilution): 10 mM, cytotoxicity flag (confluency mask): cytotoxic (confluency <70% of control), agonist: MPLA (TLR4) […].

`CCN1CCN(Cc2ccc(-c3cc4c(NC(C)c5ccccc5)ncnc4[nH]3)cc2)CC1` (configuration not stated) (library stock concentration (final ~1000-fold dilution): 10 mM): the “NF-kB SEAP reporter activity” value was 0.832 in the test with RAW-Dual [1] (agonist: LPS (TLR4) 0.1 ug/mL), 0.215 in the test with RAW-Dual [1] (setting [4]), 1.02 in the test with RAW-Dual [1] (setting [5]) and 1.01 in the test with RAW-Dual [1] (setting [6]).
On the same counts, the results for `CN1CCC(c2c(O)cc(O)c3c(=O)cc(-c4ccccc4Cl)oc23)C(O)C1.Cl` (configuration not stated) (library stock concentration (final ~1000-fold dilution): 10 mM) are 0.188, 0.968, 0.469 and 1.44.
Regarding `CN1CCC(c2c(O)cc(O)c3c(=O)cc(-c4ccccc4Cl)oc23)C(O)C1.Cl` (configuration not stated), the “NF-kB SEAP reporter activity” value in the test with RAW-Dual [2] (setting [7]) was 1.64; in the test with RAW-Dual [2] (setting [8]), 1.49.
The like results for `CC1(N)CCN(c2cnc(-c3cccc(Cl)c3Cl)c(N)n2)CC1.Cl` were, in that order, 1.11 and 1.18.
As for `CC1(N)CCN(c2cnc(-c3cccc(Cl)c3Cl)c(N)n2)CC1.Cl` (library stock concentration (final ~1000-fold dilution): 10 mM), the “NF-kB SEAP reporter activity” value in the test on RAW-Dual [1] (agonist: LPS (TLR4) 0.1 ug/mL) turned out to be 1.2; in the test on RAW-Dual [1] (setting [4]) it was 0.647; in the test with RAW-Dual [1] (setting [5]) it was 0.778; with RAW-Dual [1] (setting [6]), 0.701.
On the same counts, the results for `Cl.NCCCCC(N)C(=O)O` (configuration not stated) (library stock concentration (final ~1000-fold dilution): 10 mM water) are 1.04, 1.11, 1.21 and 1.17.
Take `Cl.NCCCCC(N)C(=O)O` (configuration not stated): the “NF-kB SEAP reporter activity” value in the test on RAW-Dual [2] (library stock concentration (final ~1000-fold dilution): 10 mM water, cytotoxicity flag (confluency mask): not cytotoxic, agonist: Imiquimod (TLR7) […]) was 0.925; in the test with RAW-Dual [2] (library stock concentration (final ~1000-fold dilution): 10 mM water, cytotoxicity flag (confluency mask): not cytotoxic, agonist: MPLA (TLR4) […]), 1.06.
For `CCOC(=O)C(CCc1ccccc1)NC(C)C(=O)N1CCCC1C(=O)O.O=C(O)/C=C\C(=O)O` (configuration not stated), the “NF-kB SEAP reporter activity” value stood at 0.942 in the test on RAW-Dual [2] (setting [7]) and 1.06 in the test with RAW-Dual [2] (setting [8]).
As to `CCOC(=O)C(CCc1ccccc1)NC(C)C(=O)N1CCCC1C(=O)O.O=C(O)/C=C\C(=O)O` (configuration not stated) (library stock concentration (final ~1000-fold dilution): 10 mM), the “NF-kB SEAP reporter activity” value is 1.08 in the test with RAW-Dual [1] (agonist: LPS (TLR4) 0.1 ug/mL), 1.04 in the test with RAW-Dual [1] (setting [4]), 1.03 with RAW-Dual [1] (setting [5]) and 1.02 with RAW-Dual [1] (setting [6]).
As for `CC12CCC(O)CC1=CCC1C2CCC2(C)C(C(O)CC(O)(C(F)(F)F)C(F)(F)F)CCC12` (configuration not stated), the results for the “NF-kB SEAP reporter activity” value in the test on RAW-Dual [2] (setting [7]) and in the test on RAW-Dual [2] (setting [8]) were 0.815 and 0.786, respectively.
For `CC12CCC(O)CC1=CCC1C2CCC2(C)C(C(O)CC(O)(C(F)(F)F)C(F)(F)F)CCC12` (configuration not stated) (library stock concentration (final ~1000-fold dilution): 10 mM), the “NF-kB SEAP reporter activity” value with RAW-Dual [1] (agonist: LPS (TLR4) 0.1 ug/mL) was 0.54; in the test with RAW-Dual [1] (setting [4]), 0.663; with RAW-Dual [1] (setting [5]), 0.739; in the test on RAW-Dual [1] (setting [6]), 0.489.
On to `O=C(Nc1ccc2[nH]nc(-c3ccc4[nH]ccc4c3)c2c1)c1c(Cl)cccc1Cl` (library stock concentration (final ~1000-fold dilution): 10 mM), for which the “NF-kB SEAP reporter activity” value stood at 0.946 in the test with RAW-Dual [3] (agonist: LPS (TLR4) 0.1 ug/mL), 0.844 in the test with RAW-Dual [3] (setting [4]), 0.0858 in the test on RAW-Dual [3] (setting [5]) and 0.202 in the test with RAW-Dual [3] (setting [6]).
As to `O=C(Nc1ccc2[nH]nc(-c3ccc4[nH]ccc4c3)c2c1)c1c(Cl)cccc1Cl`, the “NF-kB SEAP reporter activity” value in the test on RAW-Dual [2] (setting [9]) was 0.55; in the test on RAW-Dual [2] (setting [10]), 0.704.
As to `C=CC(=O)N1CCC(Oc2nc(Nc3ccc(N4CCC(N5CCN(C)CC5)CC4)cc3)c(C(N)=O)nc2CC)C1` (configuration not stated) (library stock concentration (final ~1000-fold dilution): 10 mM), the “NF-kB SEAP reporter activity” value came out at 1.06 in the test with RAW-Dual [3] (agonist: LPS (TLR4) 0.1 ug/mL), 0.194 in the test with RAW-Dual [3] (setting [4]), 0.507 in the test with RAW-Dual [3] (setting [5]) and 0.542 in the test on RAW-Dual [3] (setting [6]).
Regarding `C=CC(=O)N1CCC(Oc2nc(Nc3ccc(N4CCC(N5CCN(C)CC5)CC4)cc3)c(C(N)=O)nc2CC)C1` (configuration not stated), the “NF-kB SEAP reporter activity” value in the test with RAW-Dual [2] (setting [9]) was 0.967; in the test on RAW-Dual [2] (setting [10]), 1.62.
Turning to `CC1OC(OC2C(=O)c3c(O)cc(O)cc3OC2c2ccc(O)cc2)C(O)C(O)C1O` (configuration not stated), the “NF-kB SEAP reporter activity” value with RAW-Dual [2] (setting [7]) amounted to 1.03 ± 0.025; with RAW-Dual [2] (setting [8]) it was 1.04 ± 0.041.
As for `CC1OC(OC2C(=O)c3c(O)cc(O)cc3OC2c2ccc(O)cc2)C(O)C(O)C1O` (configuration not stated) (library stock concentration (final ~1000-fold dilution): 10 mM), the “NF-kB SEAP reporter activity” value in the test with RAW-Dual [1] (agonist: LPS (TLR4) 0.1 ug/mL) came to 1.09 ± 0.015; in the test on RAW-Dual [1] (setting [4]), 0.9919 ± 0.0043; with RAW-Dual [1] (setting [5]), 1.06 ± 0.064; with RAW-Dual [1] (setting [6]), 1.39 ± 0.41.
